Source: PubChem BioAssay (National Center for Advancing Translational Sciences (NCATS))
Compounds with a hit are over-represented: about 21% of the library has one in this group of screens.
TDP1 cell noCPT: qHTS for Inhibitors of human tyrosyl-DNA phosphodiesterase 1 (TDP1): qHTS in cells in absence of CPT | DT40 Tdp1-/- hTDP1 cells, no CPT, ATP luminescence, 48 h | Potency, µM (doses to about 46.2 µM), for the others: at the highest dose activity change, negative = growth inhibition, usual class: inhibitors | hit rate 15% among 420,000; also: potency is read from the fitted curve at half-maximal effect; % is scaled to controls: 0 for no effect and ±100 for the full control effect; nearly all actives have a fitted effect of over 55% in size
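Readout: luminescence from CellTiter-Glo after 30 min in the dark at RT. Cells: DT40 Tdp1-/- with stable hTDP1, 400/well. Exposure: compounds alone, ≥48 hr, 37 °C.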
DRD3 agonist: qHTS of D3 Dopamine Receptor Agonist: qHTS; D(3) dopamine receptor (Homo sapiens), P35462; D3R DiscoveRx beta-arrestin cells, luminescence, 90 min; max activation, %; hit rate 0.58% among 410,000; in the data active = max activation above about 30%; also: 0% is about no effect
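Cells at 1500/well, incubated overnight, then treated with pinned compounds (dopamine as control) for 90 min at 37 degrees C. DiscoveRx reagent added for 30 - 60 minutes at room temperature; luminescence read.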
D3 antag: qHTS of D3 Dopamine Receptor Antagonist: qHTS. max response, negative = inhibition, %. D3R cells, DiscoveRx beta-arrestin luminescence, antagonist mode; hits give low values. hit rate 2.5% among 360,000. D(3) dopamine receptor (Homo sapiens), P35462. AID 652054, 2013; in the data active = max response below about -50%; inconclusive = no clear call, values can overlap the other calls; also: % is scaled to controls: 0 for no effect and ±100 for the full control effect
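Cells expressing the human receptor were seeded at 1500 cells/well, incubated overnight at 37 degrees C in 5% CO2, then exposed to library compounds with dopamine controls for 90 minutes at 37 degrees C before luminescent detection.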
TDP1 cell CPT: qHTS for Inhibitors of human tyrosyl-DNA phosphodiesterase 1 (TDP1): qHTS in cells in presence of CPT | chicken DT40 Tdp1-/-;hTDP1 cells + 20 nM CPT, ATP luminescence, 48 h | Potency, µM (highest dose often 46.2 µM), without a hit: at the highest dose activity change, negative = growth inhibition, actives largely listed as inhibitors | hit rate 12% among 420,000; also: potency is read from the fitted curve at half-maximal effect; % is scaled to controls: 0 for no effect and ±100 for the full control effect; nearly all actives have a fitted effect of over 55% in size
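Chicken DT40 Tdp1-/- cells stably complemented with human TDP1 were seeded at 400 cells/well in medium containing 20 nM camptothecin, exposed to pin-transferred compounds, and grown at 37 °C for at least 48 hr. Viability was read as ATP luminescence.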
ClpP mod: qHTS Assay for Activators of ClpP; purified B. subtilis ClpP, FRET peptide cleavage, 20 min; hit rate 1.9% among 340,000; Potency, µM (highest dose often 57.5 µM), for the others: at the top dose activity change, negative = active; AID 651965, 2013; active = well fitted falling curve with a large enough effect; inconclusive = small, poorly fitted or top-dose-only effect; inactive = no such curve, though single readings can be large or run the other way; also: potency is read from the fitted curve at half-maximal effect; the source files actives as falling curves though it sought activators and does not explain the sign; nearly all actives have a fitted effect of over 65% in size
Target sequence (P80244 whole entry, looked up): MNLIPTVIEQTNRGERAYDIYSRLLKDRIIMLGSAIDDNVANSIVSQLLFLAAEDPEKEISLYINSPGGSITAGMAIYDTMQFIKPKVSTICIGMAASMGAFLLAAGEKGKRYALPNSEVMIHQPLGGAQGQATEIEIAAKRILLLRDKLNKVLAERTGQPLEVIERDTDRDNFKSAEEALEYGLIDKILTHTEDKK
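Buffer: 100 mM Tris/HCl pH8, 100 mM KCl, 0.05% low protease BSA, 2.5% glycerol, 0.01% Tween-20. ClpP 10 microg/mL final; 20 min RT; delta FRET normalized to ADEP and DMSO controls.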
IL1B secr inh: qHTS for Inhibitors of Inflammasome Signaling: IL-1-beta AlphaLISA Primary Screen; THP-1 LPS/ATP IL-1B secretion, AlphaLISA, 16 h; hits give low values; activity change, % at 57.5 µM; hit rate 4.7% among 360,000; AID 743279, 2014; in the data active = activity change below about -50%; inconclusive = mostly about -30% to -49%; also: % is scaled to controls: 0 for no effect and ±100 for the full control effect
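THP-1 cells pretreated 1 hr with compounds (up to 57.5 uM final), then stimulated with LPS (250 ng/mL final) plus ATP (1.25 mM final); secreted IL-1B measured by AlphaLISA after 16 hr, decreased signal indicating inhibition.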
* = called active by the depositor; ? = inconclusive; nt = not tested or not shown; [ ] = dose if it differs, or a comment. Unless noted, calls follow the shape of the dose curve; as a rule, active = well fitted inhibition curve with a large enough effect; inconclusive = small, poorly fitted or top-dose-only effect; inactive = flat fitted curve, though single readings scatter.

SMILES | TDP1 cell noCPT | DRD3 agonist | D3 antag | TDP1 cell CPT | ClpP mod | IL1B secr inh
CCCCCCSc1ccc([C@H]2N[C@@](Cc3ccccc3)(C(=O)OC)[C@H]3C(=O)N(C)C(=O)[C@@H]23)cc1OC | ? | -3.3 | 9.2 | ? | -23.5% | 31.6
COc1ccc2c(C)cc(N3CCOCC3)nc2c1 | 0.2% | -4.0 | -15.3 | 6.0% | ? | -21.4
CC(C)(C)CN1C(N)=NC[C@H]1Cc1ccc(O)cc1 | ? | 1.6 | 31.2 | ? | -1.3% | 12.4
O=C(C[n+]1ccccc1)N1c2ccccc2Sc2ccccc21 | ? | -2.8 | 4.4 | ? | nt | -17.9
O=S(=O)(Cc1ccccc1)NC1c2ccccc2Oc2ccccc21 | 20.6µM* | -2.8 | -16.8 | 14.6µM* | -1.2% | -16.9
Cn1c(=O)n(C)c2cc(N3CCCCC3)c(NC(=O)c3cccc(Cl)c3)cc21 | -25.5% | -0.2 | -7.9 | ? | -8.1% | 35.6
C[C@@H]1OC(OC2CC[C@@]3(C)C(CC[C@@]4(C)C3CC=C3C5CC(C)(C)CC[C@]5(C(=O)OC5OCC(O)[C@@H](O)[C@@H]5OC5O[C@@H](C)[C@H](O[C@H]6OC(CO)C(O)C(O)C6O)C(O)C5O)C(O)C[C@@]34C)C2(C)C)C(O)C(O)[C@H]1OC1OCC(O)C(O)[C@H]1O (stereo partly drawn) | ? | nt | nt | 14.6µM* | nt | nt
N/C(=N\OC(=O)c1ccccc1Br)c1ccc([N+](=O)[O-])cc1 | -30.7% | 2.6 | -70.8* | -23.9% | 1.1% | 22.9
O=C(Nc1ccccc1C(F)(F)F)N1CCOc2ccc(Cl)cc21 | 1.9% | 3.0 | nt | 10.4% | -3.5% | nt
CCN(C(=O)Cc1c(C(=O)O)n(C)c2ccccc12)c1ccc(F)cc1 | 4.0% | -1.6 | 9.7 | 4.0% | nt | 19.5
CCOC(=O)c1c(C)nc2sc3c(c2c1-c1ccc(OC)cc1)NC(c1ccc(OC)cc1)NC3=O (stereo not drawn) | 13µM* | -13.0 | 2.6 | ? | 33.0% | 8.6
O=C(Nc1ccc(F)c(Cl)c1)c1cc(S(=O)(=O)NCc2ccc3c(c2)OCO3)ccc1F | ? | -17.8 | nt | ? | -4.2% | nt
CC(=O)N1CCc2cc(S(=O)(=O)NC(CC(C)C)C(=O)N3CCCC3)ccc21 (stereo not drawn) | 13.6% | 6.8 | -3.3 | -2.8% | -1.2% | 3.7
O=C(N/C(=C\c1ccc([N+](=O)[O-])cc1)C(=O)N1CCCCC1)c1ccccc1 | ? | 10.1 | 11.9 | ? | nt | 12.6
COC(=O)C[C@H]1c2ccc(C(F)(F)F)cc2S(=O)(=O)N1Cc1ccccc1 | ? | -9.2 | 18.6 | 0.9% | 1.2% | -1.8
O=C(Nc1cccnc1)c1cc(-c2cccnc2)nc2ccc(Br)cc12 | ? | 55.2* | 25.0 | ? | -0.3% | 16.3
O=C(c1nn(Cc2ccccc2)c(=O)c2ccccc12)N1CCc2ccccc2C1 | 16.4µM* | 9.3 | 43.8 | -27.3% | -2.2% | -23.5
CC(C)(C)c1ccc(C(=O)Nc2ccc(NC(=O)c3ccc(Cl)c(Cl)c3)cc2)cc1 | 14.6µM* | -5.9 | nt | 11.6µM* | -6.1% | nt
CCOC(=O)CN(C(=O)CN1CCC(n2nnc3cc(C)ccc32)CC1)c1ccccc1 | ? | -8.1 | -5.5 | ? | 0.5% | 24.7
COc1ccc(O)c(/C=N/NC(=O)CCC(=O)Nc2cccc(C)c2)c1 | 20.6µM* | 17.2 | -20.4 | 20.6µM* | nt | 112.8
COc1cc(NC(=O)CCCc2nnc3n(C)c(=O)c4sccc4n23)cc(OC)c1OC | 0.7% | 8.5 | nt | 9.6% | 0.0% | nt
CCCc1cc(N2CCN(c3ccccc3)CC2)n2cnnc2n1 | -77.5% | -2.4 | nt | ? | -1.5% | nt
CSc1ccc(-c2sc(Nc3ccccc3)n[n+]2-c2ccccc2)cc1 | ? | -24.0 | -21.8 | 16.4µM* | 1.7% | -10.6
CCC(C)N1CCN(C(=O)C2CCN(S(=O)(=O)c3c(C)noc3/C=C/c3ccco3)CC2)CC1 (stereo not drawn) | ? | -0.1 | -2.3 | ? | -5.8% | ?
